This note sets out measurements from patent US20210230599, “STEM-LOOP COMPOSITIONS AND METHODS FOR INHIBITING INTERLEUKIN-8” (VITRISA THERAPEUTICS, INC., published 2021).

A value given as a limit tells only on which side of the number the result lay.

The target in one experiment is Interleukin-8 (IL8, CXCL8), C-terminal His-tagged (Homo sapiens, UniProt P10145 SEQ:1-72). Put plainly: competition; competition TR-FRET; Aptamer 116 variant. As to conditions: tags: C-terminal His (Sino Biological); stem-loop; ssRNA; 2'-F G except 2'-OMe G at X (CGGU-GGGA-AACGU-GAGAU-GGXUU-GCCG); 2'-OMe A,C,U; 5' C6NH2; 3' idT. The source says: 2′OMe modifications may impart higher duplex stability, increased metabolic stability in serum and vitreous, and may have greater coupling efficiency during synthesis compared to 2′F-containing nucleotides. The use of these nucleotides may also avoid the potential loss of the 2′F group during production, which can happen during deprotection steps and exposure to heat. To probe the effect of 2′F-G to 2′OMe-G substitution on target binding, variants of Aptamer 116 and 212 were synthesized where 2′F-G was selectively substituted with 2′OMe-G (Table 49) and assayed for activity by competition TR-FRET using ALEXA FLUOR® 647-labeled parent Aptamer 212. 2′OMe-G replacements were well tolerated in all positions of stem S1 (Aptamers 242-248).
For “CGGUGGGAAACGUGAGAUGGGUUGCCG [listing 1 of 4 here]”, the binding signal was > 10 fold worse than Aptamer 212.

The same experiment, now with this note: tags: C-terminal His (Sino Biological); stem-loop; ssRNA; 2'-F G except 2'-OMe G at X (CGGU-GGGA-AACGU-GAGAU-GXGUU-GCCG); 2'-OMe A,C,U; 5' C6NH2; 3' idT.
Consider “CGGUGGGAAACGUGAGAUGGGUUGCCG [listing 2 of 4 here]”, for which the binding signal is > 10 fold worse than Aptamer 212.

The experiment is the same for the next values; noted with them: tags: C-terminal His (Sino Biological); stem-loop; ssRNA; 2'-F G except 2'-OMe G at X (CGGU-GGGA-AACGU-GAGAU-XGGUU-GCCG); 2'-OMe A,C,U; 5' C6NH2; 3' idT.
For “CGGUGGGAAACGUGAGAUGGGUUGCCG [listing 3 of 4 here]”, the binding signal was > 10 fold worse than Aptamer 212.

The same experiment, now with this note: tags: C-terminal His (Sino Biological); stem-loop; ssRNA; 2'-F G except 2'-OMe G at X (CGGU-GGGA-AACXU-GAGAU-GGGUU-GCCG); 2'-OMe A,C,U; 5' C6NH2; 3' idT.
“CGGUGGGAAACGUGAGAUGGGUUGCCG [listing 4 of 4 here]”: the binding signal is > 10 fold worse than Aptamer 212.
